# This is one part of the list. Calls of active or inactive are those of the source.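 The calls were made as follows: active = compounds giving 40% or more inhibition at 20 µM in any one of the three replicates; inactive = the rest.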
# Biological target: Uracil-DNA glycosylase (Escherichia coli (strain K12)) (UniProt P12295)
# Test: E. coli UDG inhibitors, confirmation, counter-screen for APOBEC3G inhibitor project, biochemical, single concentration, fluorescence, FAM/TAMRA oligo (AID 504715);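 also: plate controls were DMSO wells with UDG and oligo for no effect and DMSO wells lacking both for full effect; inhibitors lower the FAM signal released by uracil excision and alkaline cleavage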
# Conditions: UDG counterscreen, at 20 µM, stronger effect = higher value
# Chain of Uracil-DNA glycosylase (Escherichia coli (strain K12)) (P12295 whole entry, looked up): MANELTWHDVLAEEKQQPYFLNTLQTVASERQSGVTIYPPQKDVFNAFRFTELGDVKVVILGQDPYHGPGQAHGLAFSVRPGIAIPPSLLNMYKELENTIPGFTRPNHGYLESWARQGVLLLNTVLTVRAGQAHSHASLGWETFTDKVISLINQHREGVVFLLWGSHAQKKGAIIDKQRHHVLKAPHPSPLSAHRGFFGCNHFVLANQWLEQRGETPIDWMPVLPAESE
row,SMILES,inhibition
1,Cc1cc(-c2n[nH]c(=S)n2/N=C/c2ccco2)n[nH]1,2.12% (inactive)
2,CC(=O)N(C1=C(Cl)C(=O)c2ccccc2C1=O)c1ccc(C(=O)O)cc1,-2.05% (inactive)
3,S=c1[nH]nc(-c2ccncc2)n1/N=C/c1ccccc1Cl,-3.82% (inactive)
4,Cc1noc(C)c1CSc1nc2cc(S(=O)(=O)N3CCOCC3)ccc2o1,1.21% (inactive)
5,COc1cccc(C(=O)CC(=O)C(=O)Nc2ccc([N+](=O)[O-])cc2C)c1,3.46% (inactive)
6,CCOc1ccc(NC(=O)c2ccc(NC(=O)COC(=O)c3ccc(NC(=O)CC#N)cc3)cc2)cc1,2.3% (inactive)
7,Cc1cccc(-n2c(N)c(C(=O)N3CCN(C)CC3)sc2=S)c1,-3.91% (inactive)
8,CCOc1cc(C(=S)N2CCOCC2)ccc1O,-2.88% (inactive)
9,Cc1ccnc(-n2sc3ccccc3c2=O)n1,-5.94% (inactive)
10,Nc1ccccc1SC(C[N+](=O)[O-])c1ccccc1 (stereo unspecified),-4.66% (inactive)
11,Fc1ccccc1/C=N/n1c(-c2cccnc2)n[nH]c1=S,0.6% (inactive)
12,Cc1ccc(S(=O)(=O)N(C)CC(=O)NCCc2c[nH]c3ccccc23)cc1,-2.52% (inactive)
13,COC(=O)c1cccc(-n2[nH]nnc2=S)c1,-3.23% (inactive)
14,Cc1ccc(NC(=O)c2sc3nc(N)c(C#N)cc3c2N)cc1,-3.69% (inactive)
15,Cc1n[nH]c(=S)n1/N=C/c1ccc(Br)o1,-0.61% (inactive)
16,CC(=O)N1CC[n+]2c(-c3ccc([N+](=O)[O-])cc3)csc21,-1.28% (inactive)
17,COc1ccc(OCc2nnc3n2N=C(c2ccccc2)C(CC(=O)O)S3)cc1 (stereo unspecified),-3.19% (inactive)
18,S=c1[nH]nc(-c2cc(-c3ccccc3)n[nH]2)n1/N=C/c1c2ccccc2cc2ccccc12,7.23% (inactive)
19,O=C(Cn1cnc([N+](=O)[O-])n1)NCCc1ccccc1,5.33% (inactive)
20,CCC(CC)c1nnc(NC(=O)C2CCN(C(=O)c3ccco3)CC2)s1,4.07% (inactive)
21,CC1=C/C(=N\OS(=O)(=O)c2ccccc2)C=CC1=O,1.47% (inactive)

# — PubChem BioAssay AID504715 (Sanford-Burnham Center for Chemical Genomics, 2011)
